According to PubChem BioAssay AID602256 (National Center for Advancing Translational Sciences (NCATS), 2012):
Inconclusive results are not listed. Unmarked numbers belong to inactive results. The source made the active and inactive calls. The call rests on the fitted dose curve; in most records, active means well fitted curve in the direction sought with a large enough effect; inconclusive means small, poorly fitted or top-dose-only effect, or another doubt; inactive means no such curve, though single readings can be large or run the other way.

target: Relaxin receptor 1 (Homo sapiens) (UniProt Q9HBX9); test: qHTS Assay for Agonists of the Relaxin Receptor RXFP1: RXFP1 SAR; settings: HEK293T-RXFP1 cAMP TR-FRET, 30 min; efficacy: hits give high values
Excerpt: The relaxin hormone is involved in the variety of biological functions in normal tissues and diseases. The role of relaxin is well-established in female reproduction and parturition, mammary gland and endometrial development, maintenance of myometrial quiescence during pregnancy. Relaxin signaling through its G protein-coupled receptor (GPCR) RXFP1 results in ECM remodeling through regulation of collagen deposition, cell invasiveness, proliferation and overall tissue homeostasis. […] Recombinant human relaxin (rhRlx) is currently being tested in clinical trials as a protective agent in congestive heart failure, in treating severe preeclampsia, and as an anti-fibrotic agent in systemic sclerosis. Upon relaxin binding RXFP1 activation leads to the activation of adenylate cyclase (AC) via Gs. cAMP will activate PKA, which phosphorylates many signaling proteins. Thus, detection of cAMP increase is an easy and reliable indication of relaxin receptor activation. To screen for agonists of the relaxin receptor, a HEK293T cell line stably transfected with RXFP1 was used. RXFP1 activation was assayed by changes in cAMP levels as detected with a time-resolved fluorescence energy transfer (TR-FRET) cAMP detection kit. NIH Chemical Genomics Center [NCGC] NIH Molecular Libraries Probe Production Centers Network [MLPCN] MLPCN Grant: R03 MH085705-01A1 Assay Submitter (PI): Alexander Agoulnik
This is a cell-based assay for cAMP second messenger response to screen for agonists of the RXFP1 receptor. The assay was conducted in the presence of a PDE4 inhibitor (Ro 20174). The cells were lysed and the cAMP levels were measured with a TR-FRET cAMP kit. Presence of cAMP in the cell lysate disrupts binding between the cryptate-labeled anti-cAMP and d2-labeled cAMP pair, leading to a decrease in the TR-FRET signal. Data were normalized to the controls for basal activity (buffer only) and 100% activity (29 nM porcine relaxin). The EC50 values were determined from concentration-response data modeled with the standard Hill equation 1536-well assay protocol for the HEK293 RXFP1 cAMP assay: (1) Add 3 ul HEK293 RXFP1 cell culture. 2000 cells/well in DMEM/F12, 10% FBS, 1x Pen/Strep (dispensed offline with MultiDrop Combi). (2) Incubate 16-24 hr at 37C, 5% CO2. (3) Add 1 ul 400uM Ro20174 in DPBS, 0.05% BSA, 0.005% Tween 20. (3) Add 23 nl compounds in DMSO solution. Final concentration was 0.5 - 58 uM. (4) Incubate 30 min at 37C, 5% CO2. (5) Add 1 ul cAMP-d2 in lysis buffer (HTRF cAMP HiRange kit, CisBio). (6) Add 1 ul anti-cAMP antibody-cryptate in lysis buffer (HTRF cAMP HiRange kit, CisBio). (7) Incubate 30 min at room temperature. (6) Detect the assay plate in a ViewLux plate reader (PerkinElmer) with Ex=320 nm, Em1=615 nm and Em2=665 nm. Keywords: relaxin, RXFP1, RXFP2, G-protein coupled receptor, cAMP, agonist, high throughput screening, MLSMR, MLSCN, NIH Roadmap, qHTS and NCGC

Relaxin receptor 1 (Homo sapiens), sequence (Q9HBX9 whole entry, looked up): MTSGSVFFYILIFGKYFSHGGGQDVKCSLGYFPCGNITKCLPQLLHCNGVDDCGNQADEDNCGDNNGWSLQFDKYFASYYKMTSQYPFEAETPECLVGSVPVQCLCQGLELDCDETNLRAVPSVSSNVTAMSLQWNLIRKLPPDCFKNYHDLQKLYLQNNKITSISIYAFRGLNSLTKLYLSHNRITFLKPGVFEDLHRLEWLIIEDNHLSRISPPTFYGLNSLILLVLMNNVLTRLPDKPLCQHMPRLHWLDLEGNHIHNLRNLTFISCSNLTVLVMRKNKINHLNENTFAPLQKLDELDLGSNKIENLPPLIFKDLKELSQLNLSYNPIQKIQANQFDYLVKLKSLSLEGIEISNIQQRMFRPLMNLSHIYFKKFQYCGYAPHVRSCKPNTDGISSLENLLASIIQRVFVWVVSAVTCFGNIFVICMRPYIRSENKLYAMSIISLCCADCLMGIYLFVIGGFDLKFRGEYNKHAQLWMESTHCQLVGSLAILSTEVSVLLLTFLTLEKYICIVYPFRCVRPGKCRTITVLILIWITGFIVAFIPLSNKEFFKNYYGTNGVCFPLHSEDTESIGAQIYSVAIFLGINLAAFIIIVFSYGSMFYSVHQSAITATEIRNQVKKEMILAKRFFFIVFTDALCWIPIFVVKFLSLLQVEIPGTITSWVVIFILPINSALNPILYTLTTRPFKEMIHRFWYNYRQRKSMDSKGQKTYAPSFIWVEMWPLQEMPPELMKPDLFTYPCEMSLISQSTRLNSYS

Question: O=C(Nc1ccccc1C(=O)Nc1cccc(C(F)(F)F)c1)c1cccnc1 was tested. Which Potency did it give?
Answer: Its Potency is 5930 nM (active).

Question: With O=C(Nc1cccc(C(F)(F)F)c1)c1ccccc1NC(=O)c1ccccc1OC(F)(F)F as the compound, how does the Potency read?
Answer: The Potency was 1180 nM (active).

Question: Which Potency does the source give for O=C(Nc1cccc([N+](=O)[O-])c1)c1ccccc1NC(=O)C1CCCCC1 here?
Answer: The Potency was 5930 nM (active).

Question: With Cc1ccccc1C(=O)Nc1ccccc1C(=O)Nc1cccc(C(F)(F)F)c1 as the compound, how does the Potency read?
Answer: Its Potency is 4200 nM (active).

Question: With COc1ccccc1C(=O)Nc1ccccc1C(=O)Nc1cccc(SC(F)(F)F)c1 as the compound, how does the Potency read?
Answer: The Potency was 297 nM (active).

Question: Which Potency does the source give for CCOc1ccccc1C(=O)Nc1sccc1C(=O)Nc1cccc(S(=O)(=O)C(F)(F)F)c1 here?
Answer: The Potency was 2360 nM (active).

Question: With O=C(Nc1cccc(-c2cccc(C(F)(F)F)c2)c1)c1ccccc1NC(=O)C1CCCCC1 as the compound, how does the efficacy read?
Answer: The efficacy was 15%.

Question: With O=C(Nc1cccc(Br)c1)c1ccccc1NC(=O)C1CCCCC1 as the compound, how does the Potency read?
Answer: The Potency was 2650 nM (active).

Question: Which Potency does the source give for COc1cccc(OC)c1C(=O)Nc1ccccc1C(=O)Nc1cccc(C(F)(F)F)c1 here?
Answer: Its Potency is 7470 nM (active).

Question: How did the Potency turn out when CSc1cccc(NC(=O)c2ccccc2NC(=O)C2CCCCC2)c1 was run?
Answer: The Potency was 5290 nM (active).

Question: How did the Potency turn out when CCSc1ccccc1C(=O)Nc1ccccc1C(=O)Nc1cccc(S(=O)(=O)C(F)(F)F)c1 was run?
Answer: The Potency was 529 nM (active).

Question: Which efficacy does the source give for CCOc1ccccc1-c1nc2c(C(=O)Nc3cccc(S(=O)(=O)C(F)(F)F)c3)cccc2[nH]1 here?
Answer: Its efficacy is 4.9%.

Question: Which Potency does the source give for CCCOc1ccccc1C(=O)Nc1ccccc1C(=O)Nc1cccc(S(=O)(=O)C(F)(F)F)c1 here?
Answer: Its Potency is 52.9 nM (active).

Question: Which Potency does the source give for O=C(Nc1cccc(F)c1)c1ccccc1NC(=O)C1CCCCC1 here?
Answer: The Potency was 13300 nM (active).

Question: How did the Potency turn out when COc1cccc(C(=O)Nc2ccccc2C(=O)Nc2cccc(C(F)(F)F)c2)c1 was run?
Answer: The Potency was 1880 nM (active).

Question: COc1ccccc1C(=O)Nc1ccccc1C(=O)Nc1cccc(S(=O)(=O)C(F)(F)F)c1 was tested. Which Potency did it give?
Answer: Its Potency is 188 nM (active).

Question: Which Potency does the source give for COc1ccc(C(=O)Nc2ccccc2C(=O)Nc2cccc(C(F)(F)F)c2)cc1 here?
Answer: The Potency was 9400 nM (active).

Question: For CCOc1ccccc1C(=O)Nc1cnccc1C(=O)Nc1cccc(S(=O)(=O)C(F)(F)F)c1, which Potency is on record?
Answer: Its Potency is 2970 nM (active).

Question: O=C(Nc1cccc(C(F)(F)F)c1)c1ccccc1NC(=O)C1CCCCCC1 was tested. Which Potency did it give?
Answer: The Potency was 2110 nM (active).

Question: O=C(Nc1cccc(SC(F)(F)F)c1)c1ccccc1NC(=O)C1CCCCC1 was tested. Which Potency did it give?
Answer: The Potency was 1880 nM (active).

Question: CCOc1ccccc1C(=O)Nc1ccccc1C(=O)Nc1cccc(C(F)(F)F)c1 was tested. Which Potency did it give?
Answer: Its Potency is 265 nM (active).

Question: How did the Potency turn out when CCOc1ccccc1C(=O)Nc1cccnc1C(=O)Nc1cccc(S(=O)(=O)C(F)(F)F)c1 was run?
Answer: The Potency was 4710 nM (active).

Question: With O=C(Cc1ccccc1)Nc1ccccc1C(=O)Nc1cccc(C(F)(F)F)c1 as the compound, how does the Potency read?
Answer: The Potency was 8380 nM (active).

Question: With CN(C)CCOc1ccccc1C(=O)Nc1ccccc1C(=O)Nc1cccc(C(F)(F)F)c1 as the compound, how does the Potency read?
Answer: Its Potency is 3740 nM (active).

Question: For O=C(Nc1ccccc1C(=O)Nc1cccc(C(F)(F)F)c1)c1ccccc1, which Potency is on record?
Answer: Its Potency is 1330 nM (active).

Question: Which Potency does the source give for COCCOc1ccccc1C(=O)Nc1ccccc1C(=O)Nc1cccc(C(F)(F)F)c1 here?
Answer: The Potency was 747 nM (active).

Question: With O=C(Nc1cccc(C(F)(F)F)c1)c1ccccc1NC(=O)C1CCC1 as the compound, how does the Potency read?
Answer: The Potency was 2970 nM (active).

Question: With COc1ccccc1C(=O)N(C)c1ccccc1C(=O)N(C)c1cccc(C(F)(F)F)c1 as the compound, how does the efficacy read?
Answer: The efficacy was 0.957%.

Question: Which Potency does the source give for CC(C)(C)c1cccc(NC(=O)c2ccccc2NC(=O)C2CCCCC2)c1 here?
Answer: The Potency was 2650 nM (active).

Question: Which efficacy does the source give for COc1ccccc1C(=O)Nc1ccc(C(=O)Nc2cccc(C(F)(F)F)c2)cc1 here?
Answer: The efficacy was -2.02%.

Question: With CCOc1ccccc1C(=O)Nc1ccccc1CNc1cccc(S(=O)(=O)C(F)(F)F)c1 as the compound, how does the Potency read?
Answer: Its Potency is 2650 nM (active).

Question: Which efficacy does the source give for COc1ccccc1C(=O)Nc1cccc(C(=O)Nc2cccc(C(F)(F)F)c2)c1 here?
Answer: The efficacy was 1.37%.

Question: Which Potency does the source give for CCOc1ccccc1C(=O)NCCC(=O)Nc1cccc(S(=O)(=O)C(F)(F)F)c1 here?
Answer: The Potency was 4710 nM (active).

Question: For O=C(Nc1ccccc1C(=O)Nc1cccc(C(F)(F)F)c1)c1ccccc1Cl, which Potency is on record?
Answer: The Potency was 3740 nM (active).

Question: For COc1ccccc1Nc1ccccc1C(=O)Nc1cccc(C(F)(F)F)c1, which Potency is on record?
Answer: Its Potency is 4710 nM (active).

Question: With CCOc1ccccc1C(=O)Nc1ccncc1C(=O)Nc1cccc(S(=O)(=O)C(F)(F)F)c1 as the compound, how does the Potency read?
Answer: The Potency was 747 nM (active).

Question: O=C(NCc1ccco1)c1ccccc1NC(=O)c1ccccc1NC(=O)C1CCCCC1 was tested. Which Potency did it give?
Answer: The Potency was 9400 nM (active).

Question: CCCCOc1ccccc1C(=O)Nc1ccccc1C(=O)Nc1cccc(S(=O)(=O)C(F)(F)F)c1 was tested. Which Potency did it give?
Answer: The Potency was 47.1 nM (active).

Question: CCOc1ccccc1C(=O)Nc1ncccc1C(=O)Nc1cccc(S(=O)(=O)C(F)(F)F)c1 was tested. Which Potency did it give?
Answer: Its Potency is 1670 nM (active).

Question: Which Potency does the source give for O=C(Nc1cccc(C(F)(F)F)c1)c1ccccc1NC(=O)C1CCCCC1 here?
Answer: Its Potency is 1880 nM (active).
